From PubChem BioAssay
CYP2C19 inhib – blocks human cytochrome P450 2C19; CYP2C19 Supersomes, luciferin-H EGE luminescence, 30 min; P33261; 96,000 compounds, 21% hits; AID 778; inhibition, % at 5 µM;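 active = CYP2C19 inhibition above a set limit at 5 µM in the primary screen, cut at about 50% in these data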;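 note: plate controls were negative control wells for no effect and 2.5 mM tranylcypromine positive control for full effect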
CYP2C19 act – increases human CYP2C19 enzyme activity; recombinant CYP2C19, luciferin-H EGE luminescence; stronger effect = higher value; 0 = fully inhibited enzyme, 1 = untreated enzyme; activation factor at 5 µM; 96,000 tested, under 10 active;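 active = activation factor of at least 2 at 5 µM in the primary screen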;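 note: 0 = wells with 2.5 mM tranylcypromine and 1 = vehicle-only wells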
CYP2C9 inh – human CYP2C9 inhibition | P11712 | CYP2C9 Supersomes, luciferin-H conversion, luminescence | inhibition, % at 5 µM | 96,000 compounds, 20% hits | AID 777;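 active = blocking of liver enzyme CYP2C9 beyond about 50% at 5 µM, limit read from the data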
Target sequence (P11712 whole entry, looked up): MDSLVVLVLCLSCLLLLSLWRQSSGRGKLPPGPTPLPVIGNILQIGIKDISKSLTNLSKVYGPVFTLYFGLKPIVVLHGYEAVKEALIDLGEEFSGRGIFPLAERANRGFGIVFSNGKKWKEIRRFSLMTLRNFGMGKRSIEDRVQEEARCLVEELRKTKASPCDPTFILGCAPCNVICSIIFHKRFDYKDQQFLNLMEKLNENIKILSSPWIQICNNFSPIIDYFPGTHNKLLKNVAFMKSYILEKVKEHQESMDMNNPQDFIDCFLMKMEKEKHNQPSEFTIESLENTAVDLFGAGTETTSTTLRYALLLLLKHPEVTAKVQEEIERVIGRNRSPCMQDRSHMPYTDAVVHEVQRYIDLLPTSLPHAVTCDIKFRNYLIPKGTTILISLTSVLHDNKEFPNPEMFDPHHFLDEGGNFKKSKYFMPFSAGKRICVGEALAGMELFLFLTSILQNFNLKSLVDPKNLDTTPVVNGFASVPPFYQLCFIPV
PLAP act – human PLAP activation | P05187 | purified PLAP enzyme, luminescent substrate read-out; stronger effect = higher value | activation fold at 20 µM | 96,000 compounds, 1.2% hits | AID 696; in the data active = activation fold above about 2
CYP2C9 activ – CYP2C9 (human) activation; recombinant CYP2C9, luciferin-H conversion, luminescence; stronger effect = higher value; factor 1 = untreated enzyme, 0 = blocked; activation factor at 5 µM; 96,000 compounds, 1.4% hits; AID 1024; P11712;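 active = activation factor of 2 or more for CYP2C9 at a 5 µM dose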;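 note: 0 = sulfaphenazole-blocked wells and 1 = vehicle-only wells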
The depositor's hits bear a star. In the library only some 31% were active in any assay of this set; here they are far more common.

SMILES | CYP2C19 inhib | CYP2C19 act | CYP2C9 inh | PLAP act | CYP2C9 activ
Cc1nn(-c2ccccn2)c2nc(-c3cccs3)cc(C(=O)NCc3ccco3)c12 | 61* | 0.4 | 86* | 1.6 | 0.1
N#CC(C(=O)c1ccco1)c1ccccn1 (stereo not given) | -2 | 1 | 28 | 0.9 | 0.7
CCOC(=O)N1CCN(/C=C(\C#N)c2nc3ccccc3s2)CC1 | 80* | 0.2 | 71* | 1.2 | 0.3
COC(=O)c1ccc(OCC(O)CN2C(=O)NC(C)(C)C2=O)cc1 (stereo not given) | 38 | 0.6 | 14 | 1.1 | 0.9
COCCn1c(SC(C)C(=O)Nc2ncc(Cl)cc2Cl)nc2ccccc21 (stereo not given) | 68* | 0.3 | 14 | 1.4 | 0.9
CCn1c(=O)n(CC(=O)Nc2cc(OC)ccc2OC)c(=O)c2ccccc21 | 22 | 0.8 | 28 | 0.9 | 0.7
O=C(NNC(=S)NCc1ccco1)c1ccc(Cl)s1 | 46 | 0.5 | 55* | 1.3 | 0.4
Cc1ccc(NC(=O)CSCC(=O)N2c3ccccc3CCc3ccccc32)cc1 | 54* | 0.5 | 63* | 1 | 0.4
COc1ccc(C)cc1N(CC(=O)NC1CCCC1)C(=O)CCC(=O)Nc1cc(C)on1 | 29 | 0.7 | 40 | 1.3 | 0.6
CC(=O)N1N=C(c2ccncc2)OC12CCCCC2 | 88* | 0.1 | 55* | 1.1 | 0.4
Cc1ccc(S(=O)(=O)N2CCN(C)CC2)c(C)c1N(C)S(=O)(=O)c1ccc(Cl)cc1 | 67* | 0.3 | 47 | 1.7 | 0.5
C=CCNC(=O)c1cc(-c2ccc(Br)cc2)on1 | -14 | 1.1 | -2 | 0.9 | 1
CSc1nc(N)nc(SCC(=O)c2ccccc2)c1C#N | 4 | 1 | 25 | 1 | 0.8
CC(CO)Nc1nc(SCc2ccccc2)nc2sc3c(c12)CCC3 (stereo not given) | 24 | 0.8 | 56* | 1 | 0.4
Cn1c(SCC(=O)NC2CCCCCC2)nnc1-c1cccs1 | 11 | 0.9 | 18 | 0.9 | 0.8
Cc1occc1C(=O)NCc1cccc(CNC(=O)c2ccoc2C)c1 | 10 | 0.9 | 10 | 1.1 | 0.9
COC(=O)C(NS(C)(=O)=O)(c1c(C)[nH]c2ccccc12)C(F)(F)F (stereo not given) | 64* | 0.4 | 12 | 1 | 0.9
COCCn1c(=N)c(C(=O)NCc2ccco2)cc2c(=O)n3ccccc3nc21 | -13 | 1.1 | -2 | 1.4 | 1
CC1=C(C(=O)OCC(C)C)C(c2cc3c(cc2Br)OCO3)NC(=O)N1C (stereo not given) | 84* | 0.2 | 72* | 1.5 | 0.3
CCOC(=O)Cc1csc(NC(=O)CSc2nc3sc(C(=O)O)c(C)c3c(=O)[nH]2)n1 | 11 | 0.9 | 84* | 1.5 | 0.2
COc1ccc(-c2nnn(CC(=O)N(Cc3cccs3)C(C)C(=O)NCCC(C)C)n2)cc1OC (stereo not given) | 34 | 0.7 | 31 | 1.8 | 0.7
Cc1c(NC(=O)CSc2nnc3sc4ccccc4n23)c(=O)n(-c2ccccc2)n1C | 2 | 1 | 22 | 0.8 | 0.8
CCOC(=O)CCNC(=O)Nc1ccc2nc(C)n(Cc3ccc(Cl)cc3)c(=O)c2c1 | 48 | 0.5 | 71* | 1 | 0.3
NC(N)=Nc1nc(CCN2C(=O)c3ccccc3C2=O)cs1 | 55* | 0.4 | 6 | 1.1 | 0.9
C=CCOC(=O)C1=C(C)NC(SCC(=O)NC(=O)OCC)=C(C#N)C1c1cccnc1 (stereo not given) | 87* | 0.1 | 92* | 1.8 | 0.1
SMILES | CYP2C19 inhib | CYP2C19 act | CYP2C9 inh | PLAP act | CYP2C9 activ
CC(NC(=O)c1cc(-c2ccc3c(c2)OCO3)nc2ccccc12)C(C)(C)C (stereo not given) | 30 | 0.7 | 56* | 1.2 | 0.4
CC1(C)CC(=O)N(c2ccccc2)C1(C)O (stereo not given) | 4 | 1 | -15 | 0.9 | 1.1
O=C(Nc1cccn(Cc2c(Cl)cccc2Cl)c1=O)c1c(Cl)cccc1Cl | 16 | 0.8 | 40 | 1.1 | 0.6
CC(=O)Nc1ccc(S(=O)(=O)NCCSCc2c(Cl)cccc2Cl)cc1 | 73* | 0.3 | 77* | 1 | 0.2
CN(C(=S)Nc1ccccc1F)C1(c2ccccc2Cl)CCCCC1=O (stereo not given) | 82* | 0.2 | 3 | 1.2 | 1
Cc1ccc(NS(=O)(=O)c2ccc3c(c2)oc(=O)n3C)cc1F | 56* | 0.4 | 76* | 0.7 | 0.2
CCOC(=O)c1sc(NC(=S)NC(=O)c2cccc(Cl)c2)c(C(=O)OCC)c1C | -8 | 1.1 | -1 | 1.2 | 1
CC1Cc2cc(/C(O)=C3\C(=O)C(=O)N(CCN(C)C)C3c3ccccc3F)ccc2O1 (stereo not given) | -4 | 1 | -5 | 1.2 | 1.1
COC(=O)C1=C(C)NC(C)=C(C(=O)OC)C1C(=O)OCCN1C(=O)c2ccccc2C1=O | 80* | 0.2 | 71* | 1.3 | 0.3
O=C(Cc1ccccc1)CC1(O)C(=O)Nc2ccccc21 (stereo not given) | 12 | 0.9 | -30 | 1.1 | 1.3
O=C(O)CCC(=O)Nc1ccc(C(=O)N2CCCCC2)cc1 | 15 | 0.8 | 15 | 1 | 0.8
CC1CN(C2CCN(C(=O)c3ccccc3)CC2)CC(C)O1 (stereo not given) | -6 | 1.1 | -8 | 1.3 | 1.1
O=C(NCc1cccs1)c1cc2ccccc2o1 | 56* | 0.4 | 18 | 0.7 | 0.8
O=C1c2ccccc2C(=O)N1CCCCN(C(=O)c1ccc([N+](=O)[O-])cc1)c1ccc(Cl)cc1 | 40 | 0.6 | 54* | 1.1 | 0.5
O=C(O)CSc1nc2ccccc2[nH]1 | -14 | 1.1 | -8 | 0.9 | 1.1
Fc1ccc(CN2CCSCC2)cc1Br | 84* | 0.2 | 16 | 1.2 | 0.8
CCn1c2ccccc2c2nnc(SCC(=O)NCc3cccs3)nc21 | 96* | 0 | 36 | 0.7 | 0.6
COc1cccc(/C=N/NC(=O)c2ccc(-c3ccccc3)cc2)c1O | -4 | 1 | 4 | 2.1* | 1
Cc1nc(NC(=O)CC(C)C)sc1-c1csc(Nc2ccc(Cl)cc2)n1 | 51* | 0.5 | 38 | 1 | 0.6
CCCCNC(=O)c1onc(CSc2ccc(C)c(C)c2)c1C(=O)O | 14 | 0.9 | 83* | 1.1 | 0.2
O=C(CSCCO)Nc1nccs1 | 6 | 0.9 | -24 | 0.9 | 1.2
COc1cccc(-c2nc(-c3ccc(NC(=O)c4cccnc4)cc3)no2)c1 | -1 | 1 | 9 | 1 | 0.9
O=C(CSc1nnnn1C1CCCCC1)N1CCCC1 | -1 | 1 | -8 | 1.1 | 1.1
Cc1nnc(SCC(C)C)[nH]c1=O | 9 | 0.9 | 20 | 0.9 | 0.8
CN(C)S(=O)(=O)c1ccc(NC(=O)c2ccc(Br)o2)cc1 | 54* | 0.5 | 43 | 0.9 | 0.6
O=C(CSc1nnc(-c2ccccn2)n1Cc1ccco1)c1ccc(Cl)cc1 | 27 | 0.7 | 71* | 1.6 | 0.3
Cc1ccc(S(=O)(=O)N2CCOCC2)cc1C(=O)Nc1ccccn1 | 1 | 1 | 5 | 1 | 0.9
